We go through 27 compounds from PubChem BioAssay (NCATS).

The structures appear in SMILES notation. Several values for one entry are separate records, joined by “and”; a condition that tells them apart may be missing. Equal values may be shown once. Inconclusive results are not listed. Activity calls are given as the source filed them. Unless noted, the call rests on the fitted dose curve; in most records, active means well fitted curve in the direction sought with a large enough effect; inconclusive means small, poorly fitted or top-dose-only effect, or another doubt; inactive means no such curve, though single readings can be large; an effect the other way counts as inactive or inconclusive.

The target in experiment [1] is Calcium and integrin-binding protein 1 (Homo sapiens) (UniProt Q99828). Briefly: Validation qHTS for Identification of Calcium Integrin Binding protein 1 (CIB1) Competitor (AID 1508618). Further: potency means the concentration at half of the fitted maximal effect. On activity change, negative = inhibition: on the % scale 0 is the no-effect control and ±100 the full control effect. The procedure, abridged:
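Fluorescence polarization with 1 uM CIB1-GST and 100 nM FITC-alphaIIb peptide in HEPES pH 7.4, NaCl, 5 mM CaCl2, Tween20. Compounds at up to 114 uM final, preincubated with protein 15 min; read after 15 min more at RT.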

Experiment [2] is described as follows: Counterscreen qHTS for small molecule stabilizers of the endoplasmic reticulum resident proteome: GLuc-NoTag assay (AID 1508627). Further: potency means the concentration at half of the fitted maximal effect.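 On activity change, negative = inhibition: SH-SY5Y cells given compound then 100 nM thapsigargin to empty ER calcium; 0% = thapsigargin alone and -100% = DMSO vehicle control.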 The procedure, abridged: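 Counterscreen line: SH-SY5Y-GLuc-NoTag. Seed, 5 h; compound, 19 h; thapsigargin 100 nM, 4 h; 37C/5% CO2. Readout: secreted GLuc luminescence, coelenterazine 0.07x final, no lysis.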
Experiment [3] is described as follows: Primary qHTS for small molecule stabilizers of the endoplasmic reticulum resident proteome: Secreted ER Calcium Modulated Protein (SERCaMP) assay (AID 1508630). Further: potency means the concentration at half of the fitted maximal effect. On activity change, negative = inhibition: on the % scale 0 is the no-effect control and ±100 the full control effect. In outline:
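The SH-SY5Y reporter protocol was run at 3 concentrations up to 38.3 uM (primary) or 11 concentrations (follow-up): 16 h compound, 100 nM thapsigargin for 4 h, then extracellular luciferase luminescence.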

For another experiment, the target named is Papain (Carica papaya) (UniProt P00784). As to the kind of experiment: Primary qHTS assay for inhibitors of the protease papain (AID 1645873).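 Further: papain turnover of Z-FR-AMC read as the AMC fluorescence gain over 10 min.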 Further: potency means the concentration at half of the fitted maximal effect.
Experiment [4] concerns the target Rap guanine nucleotide exchange factor 3 (Homo sapiens) (UniProt O95398). As to the kind of experiment: Confirmatory qHTS for antagonist of cAMP-regulated guanine nucleotide exchange factor 3 (EPAC1) (AID 1645880).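 Further: plate controls were DMSO only for no effect and full effect of the ATA control for full effect; nearly all actives have a fitted effect of over 55% in size.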 The procedure, abridged:
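Released BODIPY-GDP fluoresces less than Rap1-bound BODIPY-GDP; the signal is followed at 480/540 nm at 5-min intervals over 30 min, after 5 min at room temperature. Reactions contain 100 nM EPAC1, 250 nM RAP1B-BODIPY-GDP and 50 uM GDP; results are normalized to ATA and DMSO.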

The target is the same in experiment [5]. As to the kind of experiment: Confirmatory qHTS for agonist of cAMP-regulated guanine nucleotide exchange factor 3 (EPAC1) (AID 1645881).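 Further: EPAC1 catalysed release of BODIPY-GDP from Rap1B seen as fluorescence loss; 100% = effect of cAMP agonist control; nearly all actives have a fitted effect of over 75% in size.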
Experiment [6] is described as follows: Primary qHTS for inhibitors of nuclear receptor binding SET domain protein 2 (NSD2) in an isogenic RCH-ACV NSD2 p.E1099K mutant (9B) (AID 1645876). Further: nearly all actives have a fitted effect of over 70% in size. Further: potency means the concentration at half of the fitted maximal effect.
A short description of experiment [7]: Primary qHTS for inhibitors of nuclear receptor binding SET domain protein 2 (NSD2) in an RCH-ACV wild type WT cells (2C) (AID 1645877). Further: nearly all actives have a fitted effect of over 70% in size. Further: potency means the concentration at half of the fitted maximal effect.
For experiment [8], the target named is Calcium and integrin-binding protein 1 (Homo sapiens) (UniProt Q99828). As to the kind of experiment: Primary qHTS for Identification of Calcium Integrin Binding Protein 1 (CIB1) Competitor (AID 1508620).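 Further: GST tagged CIB1 binding a fluorescein labelled alphaIIb integrin peptide tracer; top concentration of the series differs between compounds; on the % scale 0 is the no-effect control and ±100 the full control effect.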 In outline:
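Fluorescence polarization competition: GST-tagged CIB1 (1 uM final) preincubated with compound 15 min at room temperature, then FITC-labelled alphaIIb peptide (100 nM final) added. After 15 min at room temperature, polarization read at Ex 480/Em 540.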

Experiment [9] is described as follows: Cell Viability qHTS for small molecule stabilizers of the endoplasmic reticulum resident proteome (AID 1508629).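 Further: human SH-SY5Y neuroblastoma cells carrying the GLuc-SERCaMP reporter; compound exposure about 46 h in total before the viability read; on the % scale 0 is the no-effect control and ±100 the full control effect.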 As to conditions: cell viability counter-screen, 100 nM thapsigargin for final 4 h.
Experiment [10] can be described thus: A High-Content qHTS Against Drug Library for the Identification of Small Molecules that Inhibit DYT1 Early Onset Primary Dystonia-Associated Cell Pathology (AID 1645839; calls by dose curve). The procedure, abridged:
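Cells were seeded and left for 24 h, then dosed with compound alongside tetracycline induction of mutant EGFP-TorsinA. They were incubated for 48 h, fixed in 4% paraformaldehyde, permeabilized and imaged for mislocalization (%pathology) and cell count.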

Experiment [11] addresses Cytochrome P450 2D6 (Homo sapiens) (UniProt P10635). Briefly: Cytochrome P450 family 2 subfamily D member 6 (CYP2D6) small molecule antagonists: luciferase biochemical (cell-free) qHTS assay (AID 1645840; active means well fitted curve in the direction sought with a large enough effect in the repeat runs; an effect the other way counts as inactive or inconclusive; further: nearly all actives have a fitted effect of over 55% in size; further: potency means the concentration at half of the fitted maximal effect). The procedure, abridged:
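P450-Glo CYP2D6 system: proluciferin substrate converted by enzyme to luciferin, read by luminescence proportional to activity. Enzyme-substrate mix with compound 10 min at room temperature, then NADPH regeneration 1 h before detection reagent.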

Experiment [12] addresses Cytochrome P450 2C9 (Homo sapiens) (UniProt P11712). As to the kind of experiment: Cytochrome P450 family 2 subfamily C member 9 (CYP2C9) small molecule antagonists: luciferase biochemical (cell-free) qHTS assay (AID 1645842; active means well fitted curve in the direction sought with a large enough effect in the repeat runs; an effect the other way counts as inactive or inconclusive; further: nearly all actives have a fitted effect of over 55% in size; further: potency means the concentration at half of the fitted maximal effect). The procedure, abridged: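 P450-Glo CYP2C9 system: proluciferin substrate with enzyme in mix containing 0.4% BSA, 10 min at room temperature, then NADPH regeneration solution added and incubated 1 h at 37C. Detection reagent stopped reaction; luminescence read after 20 min as RLU.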

Experiment [13] deals with N-terminal Xaa-Pro-Lys N-methyltransferase 1 (Homo sapiens) (UniProt Q9BV86). As to the kind of experiment: Confirmatory qHTS for Inhibitors of N-terminal methyltransferase 1 (NTMT1): MTaseGlo Assay (AID 1645874). Further: potency means the concentration at half of the fitted maximal effect; nearly all actives have a fitted effect of over 65% in size. The procedure, abridged:
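Inhibition was derived from luminescence after SAH-to-ATP conversion, scaled between no-enzyme and DMSO wells, then fitted by 4-parameter Hill. Conditions: 125 nM NTMT1, 100 uM SAM, 1 uM SPKRIA, 30 min RT.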

In experiment [14] the target is Catechol O-methyltransferase (Homo sapiens) (UniProt P21964). Briefly: Confirmatory Screen for Target Class Profiling of Small Molecule Inhibitors of Methyltransferases (AID 1745852). The conditions noted are these: MTase-Glo luminescence, SAH detection, recombinant enzyme; measured here: COMT max response; stronger effect = lower value.
The target in experiment [15] is Guanidinoacetate N-methyltransferase (Homo sapiens) (UniProt Q14353). The experiment is described as above. The conditions noted are these: MTase-Glo luminescence, SAH detection, recombinant enzyme; activity change, negative = inhibition: at 57.3 µM (top of the series) unless noted.
Experiment [16] concerns the target Cytochrome P450 3A4 (Homo sapiens) (UniProt P08684). As to the kind of experiment: Cytochrome P450 family 3 subfamily A member 4 (CYP3A4) small molecule antagonists: luciferase qHTS assay (AID 1645841; active means well fitted curve in the direction sought with a large enough effect in the repeat runs; an effect the other way counts as inactive or inconclusive; further: nearly all actives have a fitted effect of over 45% in size). In outline:
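P450-Glo CYP3A4 enzyme with proluciferin substrate preincubated 10 min with compound at room temperature, then NADPH regeneration 1 h. Luciferin detection reagent added for 20 min; luminescence recorded. Ketoconazole positive control.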

Chain of Cytochrome P450 2D6 (Homo sapiens) (P10635 whole entry, looked up): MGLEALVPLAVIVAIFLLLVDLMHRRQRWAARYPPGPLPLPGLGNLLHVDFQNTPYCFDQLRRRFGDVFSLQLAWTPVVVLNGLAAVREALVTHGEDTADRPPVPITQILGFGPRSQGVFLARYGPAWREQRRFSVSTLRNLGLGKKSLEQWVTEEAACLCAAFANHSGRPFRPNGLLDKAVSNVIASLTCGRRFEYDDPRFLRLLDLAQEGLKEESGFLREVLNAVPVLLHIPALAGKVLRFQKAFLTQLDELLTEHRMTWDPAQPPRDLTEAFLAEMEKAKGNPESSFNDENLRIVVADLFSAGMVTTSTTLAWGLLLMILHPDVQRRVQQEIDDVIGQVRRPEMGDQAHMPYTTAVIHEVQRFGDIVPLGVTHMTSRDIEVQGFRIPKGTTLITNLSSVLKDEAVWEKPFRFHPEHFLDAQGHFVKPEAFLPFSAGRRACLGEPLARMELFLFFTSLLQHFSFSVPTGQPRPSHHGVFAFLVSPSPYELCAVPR
Chain of Papain (Carica papaya) (P00784 whole entry, looked up): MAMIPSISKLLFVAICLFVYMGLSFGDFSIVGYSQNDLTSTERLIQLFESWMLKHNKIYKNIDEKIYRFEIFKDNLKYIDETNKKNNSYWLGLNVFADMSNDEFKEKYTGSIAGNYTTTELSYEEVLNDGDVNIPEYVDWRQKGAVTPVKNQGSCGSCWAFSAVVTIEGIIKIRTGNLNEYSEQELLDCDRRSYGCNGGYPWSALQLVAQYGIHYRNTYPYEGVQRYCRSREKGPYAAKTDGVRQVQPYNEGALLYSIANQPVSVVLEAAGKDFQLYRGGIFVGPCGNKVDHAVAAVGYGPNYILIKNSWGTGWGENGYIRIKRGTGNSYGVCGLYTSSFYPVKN
Chain of Calcium and integrin-binding protein 1 (Homo sapiens) (Q99828 whole entry, looked up): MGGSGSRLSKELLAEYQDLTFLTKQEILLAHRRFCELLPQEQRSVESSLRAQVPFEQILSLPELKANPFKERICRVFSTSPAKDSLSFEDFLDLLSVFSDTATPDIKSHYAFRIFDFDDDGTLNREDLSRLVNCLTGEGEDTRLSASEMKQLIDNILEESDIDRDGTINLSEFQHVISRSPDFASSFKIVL
Chain of Cytochrome P450 2C9 (Homo sapiens) (P11712 whole entry, looked up): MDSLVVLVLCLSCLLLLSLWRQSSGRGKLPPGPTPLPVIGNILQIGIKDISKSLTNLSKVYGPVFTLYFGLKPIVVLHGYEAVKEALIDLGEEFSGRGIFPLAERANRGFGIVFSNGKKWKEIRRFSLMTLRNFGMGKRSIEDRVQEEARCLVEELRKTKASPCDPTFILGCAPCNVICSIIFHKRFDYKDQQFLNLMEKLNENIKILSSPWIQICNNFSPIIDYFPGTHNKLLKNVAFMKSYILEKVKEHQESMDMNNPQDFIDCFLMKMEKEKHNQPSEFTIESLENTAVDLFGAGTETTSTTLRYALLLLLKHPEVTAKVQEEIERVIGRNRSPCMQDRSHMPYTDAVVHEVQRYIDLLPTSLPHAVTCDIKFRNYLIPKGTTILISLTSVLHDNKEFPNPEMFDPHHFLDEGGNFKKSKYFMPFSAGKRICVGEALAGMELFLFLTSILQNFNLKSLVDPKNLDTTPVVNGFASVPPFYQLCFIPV
Chain of Catechol O-methyltransferase (Homo sapiens) (P21964 whole entry, looked up): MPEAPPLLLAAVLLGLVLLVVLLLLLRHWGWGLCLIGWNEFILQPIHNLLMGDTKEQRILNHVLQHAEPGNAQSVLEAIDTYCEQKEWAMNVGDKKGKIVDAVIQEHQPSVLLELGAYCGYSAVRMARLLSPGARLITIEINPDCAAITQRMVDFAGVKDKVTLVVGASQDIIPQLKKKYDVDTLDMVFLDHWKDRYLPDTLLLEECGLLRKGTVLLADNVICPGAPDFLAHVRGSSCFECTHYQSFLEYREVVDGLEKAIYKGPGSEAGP
Chain of Rap guanine nucleotide exchange factor 3 (Homo sapiens) (O95398 whole entry, looked up): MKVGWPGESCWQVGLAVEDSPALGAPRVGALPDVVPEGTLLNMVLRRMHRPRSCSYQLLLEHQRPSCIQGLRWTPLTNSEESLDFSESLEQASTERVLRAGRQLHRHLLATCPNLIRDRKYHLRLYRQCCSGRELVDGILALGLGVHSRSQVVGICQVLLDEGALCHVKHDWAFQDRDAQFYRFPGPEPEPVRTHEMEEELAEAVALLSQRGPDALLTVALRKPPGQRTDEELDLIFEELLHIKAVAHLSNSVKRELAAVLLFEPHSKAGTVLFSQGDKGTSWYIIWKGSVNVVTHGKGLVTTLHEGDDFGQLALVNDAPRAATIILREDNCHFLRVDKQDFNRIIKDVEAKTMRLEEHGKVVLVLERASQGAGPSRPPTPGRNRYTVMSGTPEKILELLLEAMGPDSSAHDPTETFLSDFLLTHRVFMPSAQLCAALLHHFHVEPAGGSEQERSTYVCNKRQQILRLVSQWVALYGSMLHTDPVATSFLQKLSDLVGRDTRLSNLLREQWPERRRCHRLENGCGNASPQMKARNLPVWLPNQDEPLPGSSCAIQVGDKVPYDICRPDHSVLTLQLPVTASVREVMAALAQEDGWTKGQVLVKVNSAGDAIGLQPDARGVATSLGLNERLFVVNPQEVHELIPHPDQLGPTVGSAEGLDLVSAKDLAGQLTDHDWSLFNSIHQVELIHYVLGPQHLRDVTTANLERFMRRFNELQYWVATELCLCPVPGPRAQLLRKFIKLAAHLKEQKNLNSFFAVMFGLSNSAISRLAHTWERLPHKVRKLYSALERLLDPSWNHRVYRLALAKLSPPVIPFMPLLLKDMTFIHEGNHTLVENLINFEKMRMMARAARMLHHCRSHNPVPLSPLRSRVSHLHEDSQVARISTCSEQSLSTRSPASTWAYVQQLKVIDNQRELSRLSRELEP
Chain of Cytochrome P450 3A4 (Homo sapiens) (P08684 whole entry, looked up): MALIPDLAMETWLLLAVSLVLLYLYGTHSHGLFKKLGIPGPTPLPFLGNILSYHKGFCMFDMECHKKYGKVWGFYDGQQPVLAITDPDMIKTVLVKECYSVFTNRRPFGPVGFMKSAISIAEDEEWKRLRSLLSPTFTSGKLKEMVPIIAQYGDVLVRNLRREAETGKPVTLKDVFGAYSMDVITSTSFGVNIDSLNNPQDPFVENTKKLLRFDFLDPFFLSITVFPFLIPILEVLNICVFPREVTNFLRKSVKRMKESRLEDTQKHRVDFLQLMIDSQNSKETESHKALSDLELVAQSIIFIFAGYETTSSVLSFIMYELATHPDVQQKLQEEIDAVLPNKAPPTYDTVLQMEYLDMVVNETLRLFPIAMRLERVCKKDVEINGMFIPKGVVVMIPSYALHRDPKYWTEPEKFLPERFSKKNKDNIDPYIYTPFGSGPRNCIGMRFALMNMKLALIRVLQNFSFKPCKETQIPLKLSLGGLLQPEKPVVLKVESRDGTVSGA
Chain of N-terminal Xaa-Pro-Lys N-methyltransferase 1 (Homo sapiens) (Q9BV86 whole entry, looked up): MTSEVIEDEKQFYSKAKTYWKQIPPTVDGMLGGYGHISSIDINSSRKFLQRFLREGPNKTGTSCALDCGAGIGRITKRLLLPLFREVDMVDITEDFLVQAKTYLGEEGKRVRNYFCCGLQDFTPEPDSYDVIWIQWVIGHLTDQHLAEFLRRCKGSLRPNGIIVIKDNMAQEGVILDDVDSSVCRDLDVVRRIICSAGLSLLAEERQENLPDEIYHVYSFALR

As to `CCOC(=O)N1CCC(=C2c3ccc(Cl)cc3CCc3cccnc32)CC1`, the Potency entry (in [1]; in experiment [3]; in the experiment with Papain (Carica papaya); in experiment [4]) was “inactive” throughout. In experiment [2], the Potency was 35.5 µM (active). Besides, in experiment [5], the outcome was “inactive”.
On to `Cc1cc2c(C(C)C)c(O)c(O)c(C=O)c2c(O)c1-c1c(C)cc2c(C(C)C)c(O)c(O)c(C=O)c2c1O`, for which the Potency in experiment [1] was 22.4 µM (active); in the experiment with Papain (Carica papaya), 12.6 µM (active); in experiment [6], 10.5 µM (active); in experiment [7], 9.34 µM (active). Moreover, in [3], the Potency entry was “inactive”.
With `Cc1cccc(-c2nn(C(=S)Nc3ccccc3)cc2-c2ccnc3ccccc23)n1`, the outcome in experiment [8] is “inactive”. Besides, in [3], the Potency result was “inactive”.
With `O=C(Nc1nc2ccccc2n1CCN1CCOCC1)c1cccc([N+](=O)[O-])c1`, the Potency result (in experiment [1]; in the experiment with Papain (Carica papaya); in [6]; in experiment [7]) was “inactive” throughout.
As for `COc1ccc2nc(S(=O)Cc3ncc(C)c(OC)c3C)[nH]c2c1` (stereo not drawn), the outcome in experiment [8] was “inactive”. In addition, the Potency entry in experiment [2], in experiment [3], in experiment [10], in experiment [11] and in [6] was “inactive” each time. For the same compound, the max response in experiment [9] is -2.62% (inactive).
Turning to `COCC(=O)NCC=Cc1ccc2ncnc(Nc3ccc(Oc4ccc(C)nc4)c(C)c3)c2c1`, the outcome in experiment [8] was “inactive”. In addition, the Potency result in experiment [3] is “inactive”.
In the case of `CCOc1cc(C=C2C(=O)N(c3ccccc3)N=C2C)cc(Cl)c1OCC(=O)OC`, the outcome in experiment [8] is “inactive”. The Potency entry in experiment [3] was “inactive”.
As for `CCOC(=O)N[C@@H]1CC[C@@H]2[C@@H](C1)C[C@H]1C(=O)O[C@H](C)[C@H]1[C@@H]2C=Cc1ccc(-c2cccc(F)c2)cn1`, the outcome in [8] is “inactive”. Further, the Potency entry in [3] is “inactive”.
Regarding `COc1ccc(COc2cc3oc(=O)c4cc(C(C)O)ccc4c3cc2OC)cc1` (stereo not drawn), the outcome in experiment [8] was “inactive”. In experiment [3], the Potency result is “inactive”.
As to `C[C@]1(c2nc3c(C(N)=O)cccc3[nH]2)CCCN1`, in [8], the outcome was “inactive”. Moreover, in experiment [3], the Potency result is “inactive”.
In the case of `Cn1cc(-c2ccc3nnc(C(F)(F)c4ccc5ncccc5c4)n3n2)cn1`, the outcome in [8] is “inactive”. The Potency in experiment [3] was 14.9 µM (active); in experiment [12], 3.01 µM (active).
For the compound `CCc1ccc(CCOc2ccc(CC3SC(=O)NC3=O)cc2)nc1` (stereo not drawn), the outcome in [8] is “inactive”. Besides, the Potency entry in experiment [3], in [10], in experiment [11], in experiment [6] and in [7] was “inactive” each time.
With `COc1ccc(CCN2CCN(CCCc3ccccc3)CC2)cc1OC`, the outcome in experiment [8] is “inactive”. For the same compound, the Potency entry in experiment [3], in [12] and in experiment [6] was “inactive” each time. Further, in [11], the Potency is 8.49 µM (active).
With `CN(C(=O)c1ccc(F)cc1C(F)(F)F)C1CCN(c2nnc(-c3ccnn3C)c3ccccc23)CC1`, the outcome in experiment [8] was “inactive”. For the same compound, the Potency result in [3] and in [11] was “inactive” throughout.
Regarding `CCN(CC)CCCC(C)Nc1nc(C)cc(Nc2ccc3nc(C)cc(N)c3c2)n1` (stereo not drawn), the outcome in experiment [8] was “inactive”. Moreover, the Potency entry in experiment [3] and in experiment [12] was “inactive” each time.
For `O=C(Nc1cccnc1)N1CCC(Cc2cccc(Oc3ccc(C(F)(F)F)cn3)c2)CC1`, in [8], the outcome is “inactive”. For the same compound, the Potency result in experiment [3] is “inactive”. For the same compound, the Potency was 4.25 µM (active) in experiment [11]; 10.7 µM (active) in [12]; 6.49 µM (active) and 7.42 µM (active) in experiment [6]; 5.25 µM (active) in experiment [7].
For `O=c1[nH]c(-c2ccc(C(F)(F)F)cc2)nc2c1CSCC2`, the outcome in [8] is “inactive”. For the same compound, the Potency result in [3], in experiment [11] and in experiment [6] was “inactive” in each case. Besides, the Potency in [12] is 19 µM (active).
For the compound `COc1cc2c(cc1OC)CN(CCc1ccc(NC(=O)c3cccc4c(=O)c5cccc(OC)c5[nH]c34)cc1)CC2`, the outcome in experiment [8] was “inactive”. Moreover, the Potency result in experiment [3] and in experiment [6] was “inactive” in each case. The Potency in experiment [12] is 3.01 µM (active); in experiment [13], 35.5 µM (active). Besides, the activity in [14] was -13%. For the same compound, the activity change, negative = inhibition in [15] is -0.294%.
Regarding `COc1ccc(-c2oc3cc(OC)ccc3c2C(=O)c2ccc(C#N)cc2)cc1`, the outcome in [8] is “inactive”. For the same compound, the Potency entry in experiment [3] is “inactive”. In addition, the Potency in experiment [12] was 7.56 µM (active).
Regarding `Cc1c(C)c2c(c(C)c1O)CCC(C)(COc1ccc(CC3SC(=O)NC3=O)cc1)O2` (stereo not drawn), the outcome in experiment [8] is “inactive”. Moreover, in [3], the Potency entry is “inactive”. The Potency in [12] was 6.92 µM (active).
On to `CNCc1ccc(-c2[nH]c3cc(F)cc4c3c2CCNC4=O)cc1`, for which, in [8], the outcome was “inactive”. Moreover, the Potency result in experiment [3] and in experiment [16] was “inactive” in each case. Besides, the Potency in [12] is 6.01 µM (active); in experiment [6], 16.3 µM (active) and 11.8 µM (active). Further, the activity in experiment [14] was -6.4%. For the same compound, the activity change, negative = inhibition in experiment [15] was -1.39%.
Turning to `O=C(NOC[C@H](O)CO)c1ccc(F)c(F)c1Nc1ccc(I)cc1F`, the outcome in experiment [8] was “inactive”. In addition, the Potency entry in [3], in experiment [6] and in experiment [7] was “inactive” in each case. In addition, the Potency in experiment [12] was 16.9 µM (active).
Take `CC(C)OC(=O)C1=CN(C(=O)c2ccc(F)c(F)c2)CC(C)(C)c2c1[nH]c1ccccc21`: the outcome in experiment [8] is “inactive”. In addition, the Potency entry in experiment [3], in experiment [11], in [6] and in experiment [7] was “inactive” each time.
Consider `CN(C)C(=O)c1ccc(S(=O)(=O)c2ccc(NC(=O)[C@@](C)(O)C(F)(F)F)c(Cl)c2)cc1`, for which, in [8], the outcome is “inactive”. Also, the Potency entry in [3] and in experiment [11] was “inactive” in each case. Also, in [12], the Potency was 6.74 µM (active).
As to `CCCn1c(=O)c2[nH]c(C34CC5CC3C[C@@H](C5)C4)nc2n(CCC)c1=O`, in experiment [8], the outcome is “inactive”. The Potency result in experiment [3] and in experiment [6] was “inactive” each time.
Consider `CCOc1cc(C(=O)Nc2ccc(Cl)c(-c3nc4ccccc4[nH]3)c2)cc(OCC)c1OCC`, for which the outcome in [8] is “inactive”. For the same compound, the Potency entry in [3], in [11] and in experiment [12] was “inactive” in each case.
`Cn1c(=O)c(F)c(Nc2ccc(I)cc2F)c2c(=O)n(C[C@@H](O)CO)cnc21`: the outcome in experiment [8] is “inactive”. Further, in [3], the Potency entry was “inactive”.
